Screens: PubChem BioAssay, National Center for Advancing Translational Sciences (NCATS)
Hits are enriched below; roughly 21% of the tested compounds scored in any of these assays.
VP16 counter = inhibits Gal4-VP16 luciferase reporter, ROR gamma counter-screen; hit rate 3.5% among 310,000; Drosophila S2 Gal4-VP16 UAS-luciferase, luminescence, 20 h; Potency, µM (doses to about 53.6 µM), for the others: at the highest dose activity, negative = inhibition, actives largely listed as inhibitors;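 also: Gal4-VP16 expression switched on by copper sulfate through the metallothionein promoter; potency is read from the fitted curve at half-maximal effect; nearly all actives have a fitted effect of over 50% in size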
ELG1 repair inh = blocks ELG1-dependent DNA repair in HEK293T cells | HEK293T ELG1-luciferase reporter, luminescence, 16 h; DNA damage induced by 5-fluorouridine | Potency, µM (titrated, usually from 46.1 µM), for the others: at the top dose activity change, negative = inhibition, most hits filed as inhibitors | hit rate 2.3% among 330,000; also: potency is read from the fitted curve at half-maximal effect; nearly all actives have a fitted effect of over 55% in size
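HEK293T cells expressing luciferase-tagged ELG1 (2,000/well) received 5-Fluorouridine plus compound or DMSO for 16 hr at 37 °C. Luciferase was read by ONE-Glo luminescence after 30 min at room temperature.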
RORg inh = inhibitors of mouse ROR gamma transcriptional activity; P51450; Drosophila S2 Gal4-RORgamma UAS-luciferase reporter, 20 h; Potency, µM (highest dose often 53.6 µM), for the others: at the highest dose activity change, negative = inhibition, usual class: inhibitors; hit rate 5.4% among 310,000; AID 2551; also: potency is read from the fitted curve at half-maximal effect; nearly all actives have a fitted effect of over 60% in size
Target sequence (P51450 whole entry, looked up, the tested form may be a part): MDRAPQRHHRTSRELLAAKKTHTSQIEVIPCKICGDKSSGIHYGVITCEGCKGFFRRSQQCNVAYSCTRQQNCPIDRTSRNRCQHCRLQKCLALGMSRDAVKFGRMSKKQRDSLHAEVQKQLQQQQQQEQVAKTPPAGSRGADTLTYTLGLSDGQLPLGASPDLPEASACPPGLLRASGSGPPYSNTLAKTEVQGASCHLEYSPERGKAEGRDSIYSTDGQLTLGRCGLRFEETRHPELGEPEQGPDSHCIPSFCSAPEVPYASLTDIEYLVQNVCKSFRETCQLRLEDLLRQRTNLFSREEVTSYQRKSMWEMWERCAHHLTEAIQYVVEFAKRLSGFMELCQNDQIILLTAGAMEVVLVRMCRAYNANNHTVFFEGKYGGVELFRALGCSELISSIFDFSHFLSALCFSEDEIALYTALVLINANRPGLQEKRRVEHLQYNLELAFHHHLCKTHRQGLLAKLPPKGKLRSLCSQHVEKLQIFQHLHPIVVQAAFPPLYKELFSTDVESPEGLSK
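Luciferase reporter read in Schneider cells carrying Gal4-RORγ (mouse) and UAS-Photinus luciferase; cells given compound 1 h before 700 uM copper sulfate induction, then incubated 20 h at ambient temperature.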
DT40 TDP1 CPT = growth inhibition of DT40 Tdp1-/-;hTDP1 cells with camptothecin (screen for TDP1 inhibitors). hit rate 12% among 420,000. Potency, µM (highest dose often 46.2 µM), for inactives: at the highest dose activity change, negative = growth inhibition, most hits filed as inhibitors. chicken DT40 Tdp1-/-;hTDP1 cells + 20 nM CPT, ATP luminescence, 48 h. AID 686979; also: potency is read from the fitted curve at half-maximal effect; nearly all actives have a fitted effect of over 55% in size
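Chicken DT40 Tdp1-/- cells complemented with human TDP1, 400 cells/well, exposed to compounds plus 20 nM camptothecin for at least 48 h at 37 C; viability read as ATP content by CellTiter-Glo luminescence.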
IL1B secr inh = inflammasome signaling inhibition, IL-1 beta readout | activity change, % at 57.5 µM | hit rate 4.7% among 360,000 | THP-1 LPS/ATP IL-1B secretion, AlphaLISA, 16 h; active compounds read low; in the data active = activity change below about -50%; inconclusive = mostly about -30% to -49%
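THP-1 cells pretreated 1 hr with compounds (up to 57.5 uM final), then stimulated with LPS (250 ng/mL final) plus ATP (1.25 mM final); secreted IL-1B measured by AlphaLISA after 16 hr, decreased signal indicating inhibition.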
DT40 TDP1 no CPT = qHTS for Inhibitors of human tyrosyl-DNA phosphodiesterase 1 (TDP1): qHTS in cells in absence of CPT; hit rate 15% among 420,000; DT40 Tdp1-/- hTDP1 cells, no CPT, ATP luminescence, 48 h; Potency, µM (titrated, usually from 46.2 µM), inactives show at the top dose activity change, negative = growth inhibition, usual class: inhibitors; AID 686978, 2013; also: potency is read from the fitted curve at half-maximal effect; nearly all actives have a fitted effect of over 55% in size
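Camptothecin absent (DMSO only). Human TDP1-complemented DT40 knockout cells, 400 cells/well, 37 °C for minimum 48 hr; ATP measured via CellTiter-Glo, 30 min dark incubation, luminescence.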
* marks the source's active call; other numbers are inactive results; u = inconclusive; x = no result shown; [ ] = another dose, or the depositor's remark. Unless noted, calls follow the shape of the dose curve; as a rule, active = well fitted curve in the direction sought with a large enough effect; inconclusive = small, poorly fitted or top-dose-only effect, or another doubt; inactive = no such curve, though single readings can be large; an effect the other way counts as inactive or inconclusive. % is scaled to controls: 0 for no effect and ±100 for the full control effect.

SMILES | VP16 counter | ELG1 repair inh | RORg inh | DT40 TDP1 CPT | IL1B secr inh | DT40 TDP1 no CPT
C/C=C/c1cccc(-c2nc(C(=O)N3CCCCC3)cc3c2[C@H](CCO)N(C(=O)NC(C)C)C3)c1 | x | x | x | -9.6% | 1.1 | -21.5%
C[C@H](CN1c2ccccc2Sc2cccnc21)N(C)C | 17.5% | x | -12.1% | x | x | x
CCn1cc(CN2CCOc3ccc(C(O)C4CCCCC4)cc3C2)c(C)n1 (stereo unspecified) | x | x | x | -9.0%[9.04 µM] | x | u
Cc1ccccc1NS(=O)(=O)c1ccc(NS(=O)(=O)c2cccs2)cc1 | 9.2% | 5.2% | u | 6.2% | 15.8 | 25.9%
CCCCCc1cc(=O)oc2c(C(CCN3CCN(c4ccccc4)CC3)c3ccc4c(c3)OCO4)c(OC)cc(OC)c12 (stereo unspecified) | -1.8% | -18.4% | -0.1% | 25.9µM* | 18.4 | 16.4µM*
NS(=O)(=O)c1ccc(CCN2C(=O)/C(=C\c3ccc(Cl)cc3)SC2=S)cc1 | -24.0% | -8.7% | -17.3% | 6.51µM* | -84.9* | 6.51µM*
COc1ccc(N(CC(=O)Nc2ccc3c(c2)OCO3)S(=O)(=O)c2ccc(F)cc2)cc1 | -18.5% | -6.7% | 36.1% | u | 0.0 | u
COC(=O)C[C@@H]1C[C@@H]2c3cc(NS(=O)(=O)c4ccc(F)cc4)ccc3O[C@@H]2[C@@H](CO)O1 | x | x | x | -26.5% | 8.1 | u
CCOc1ccc(NC(=O)CC2SC(=O)N(c3ccccc3)C2=O)cc1 (stereo unspecified) | u | u | u | 1.16µM* | -2.1 | 2.91µM*
CC(=O)c1ccc(NC(=O)CCCc2nc(-c3cccc(C)c3)no2)cc1 | x | x | x | -29.3% | x | 20.6µM*
CN(Cc1ccc(F)cc1)C(=O)c1cc(S(=O)(=O)N2CCCCC2)ccc1N1CCOCC1 | x | 9.2% | x | u | -5.1 | 16.4µM*
CC(C)(C)c1cc(NC(=O)CCl)n(-c2ccccc2)n1 | u | -29.9% | u | u | -93.2* | 20.6µM*
Cc1cc(Br)ccc1OCC(=O)N(Cc1nc(-c2ccccc2)no1)C(C)C | -14.8% | u | u | -8.7% | 6.1 | -20.4%
Cc1nc(Nc2ccc(Cl)cc2)c2oc3ccccc3c2n1 | u | -3.5% | -19.4% | u | 11.7 | u
Cc1oc(-c2cc(F)ccc2F)nc1CN1CCN(c2ncnc3ccccc23)CC1 | u | u | u | 11.6µM* | -29.4 | 20.6µM*
CCOc1ccc(NC(=O)CSc2nc3ccccc3nc2N2CC(C)OC(C)C2)cc1 (stereo unspecified) | -7.0% | -22.5% | -35.6% | 23.1µM* | -5.7 | 10.3µM*
Cc1cccnc1C(NC(=O)C1CCN(CCCc2ccccc2)CC1)c1ccc(Cl)cc1 (stereo unspecified) | x | x | x | u | -57.2* | 29.1µM*
O=C(NC1CCCC1)C(c1ccc(F)cc1)N(Cc1ccc(F)cc1)C(=O)c1ccn[nH]1 (stereo unspecified) | -7.5% | 4.9% | 40.5% | 9.5% | -6.2 | -20.3%
COCCNc1nnc(SCC(=O)Nc2nnc(-c3ccccc3)o2)s1 | x | 20.4% | x | -1.8% | 10.2 | 11.5%
Cc1ccc(NC(=S)Nc2ccc(F)cc2)c(C)c1 | u | -17.5% | 11.2µM* | -11.0% | -58.8* | -23.9%
Cc1c(NC(=S)NC(=O)c2ccccc2)c(=O)n(-c2ccccc2)n1C | x | x | x | 0.8% | 3.7 | -12.5%
CC(=O)Nc1ccc(NC(=O)Cn2cnc(S(=O)(=O)N3CCOCC3)c2)cc1 | 6.2% | 9.3% | -4.9% | -11.1% | -6.2 | 16.3%
COC(=O)/C=C1\OCc2cccc(C)c21 | x | x | x | 31.2% | u | 19.7%
CCOC(=O)Cc1nc2ccccc2[nH]1 | 3.8% | -10.0% | -9.8% | -16.2% | 40.8 | -23.7%
